High-throughput results: PubChem BioAssay, National Center for Advancing Translational Sciences (NCATS)
ELG1 genotoxic: qHTS screen for small molecules that induce genotoxicity in human embryonic kidney (HEK293T) cells expressing luciferase-tagged ELG1 | HEK293T ELG1-luciferase reporter, luminescence, 16 h | Potency, µM (highest dose often 46 µM), without a hit: at the top dose activity change, positive = activation, actives largely listed as activators | 1.3% of 330,000 active; also: % of control where 0% means no effect; nearly all actives have a fitted effect of over 60% in size
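HEK293T cells expressing luciferase-tagged ELG1 were treated with compound or DMSO for 16 hr at 37°C. Luciferase activity was then read after 30 min with ONE-Glo at room temperature; rising signal flags genetic stress.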
Rab9 prom act: qHTS Assay for Rab9 Promoter Activators. Huh7 Rab9 promoter-luciferase reporter, luminescence, 24 h. 2.8% of 320,000 active. AID 485297, 2010. Potency, µM (titrated, usually from 9.22 µM), for the others: at the top dose activation, negative = inhibition, hits mostly activators; also: % of control where 0% means no effect; nearly all actives have a fitted effect of over 60% in size
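Luminescence read-out: Huh7 cells stably expressing Rab9-luciferase, treated 24 h with compound at 37 °C, then lysed with luciferase reagent for 10 min at ambient before reading.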
FLuc modulator: qHTS profiling assay for firefly luciferase inhibitor/activator using purifed enzyme and Km concentrations of substrates (counterscreen for miR-21 project). Luciferin 4-monooxygenase (Photinus pyralis), P08659. purified FLuc, Km substrates, luminescence inhibition. Potency, µM (series often up to 57.5 µM), for the others: at the highest dose activity change, negative = inhibition, usual class: inhibitors. 6.9% of 360,000 active. AID 588342, 2011;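 also: plate controls were vehicle for no effect and reference inhibitor for full effect; nearly all actives have a fitted effect of over 55% in size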
Target sequence (P08659 whole entry, looked up): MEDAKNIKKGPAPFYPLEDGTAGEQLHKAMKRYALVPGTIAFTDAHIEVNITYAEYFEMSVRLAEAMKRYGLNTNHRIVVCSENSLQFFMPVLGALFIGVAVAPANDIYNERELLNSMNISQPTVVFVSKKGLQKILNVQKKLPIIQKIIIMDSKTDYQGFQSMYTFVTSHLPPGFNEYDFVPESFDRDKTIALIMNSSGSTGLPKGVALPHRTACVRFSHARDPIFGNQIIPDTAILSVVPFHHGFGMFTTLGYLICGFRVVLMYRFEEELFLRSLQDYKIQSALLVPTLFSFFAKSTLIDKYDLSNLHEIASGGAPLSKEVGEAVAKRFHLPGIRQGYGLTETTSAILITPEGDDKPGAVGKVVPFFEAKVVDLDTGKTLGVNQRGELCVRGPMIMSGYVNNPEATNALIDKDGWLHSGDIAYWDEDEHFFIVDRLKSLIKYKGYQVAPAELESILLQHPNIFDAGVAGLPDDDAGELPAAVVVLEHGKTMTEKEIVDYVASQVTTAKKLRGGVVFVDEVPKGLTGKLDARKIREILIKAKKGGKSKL
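Purified P. pyralis luciferase (10nM final) with 10uM D-luciferin and 10uM ATP (Km levels) in 50mM Tris acetate pH 7.5, 10mM Mg acetate, 0.01% Tween-20, 0.05% BSA; qHTS 6-point titration, ~60 µM downward; luminescence read.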
NPC1 prom act: qHTS Assay for NPC1 Promoter Activators | Potency, µM (titrated, usually from 9.22 µM), without a hit: top-dose activation, usual class: activators | 2.4% of 320,000 active | Huh7 NPC1 promoter luciferase reporter, 24 h; also: % of control where 0% means no effect; nearly all actives have a fitted effect of over 60% in size
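Huh7 reporter cells (NPC1 promoter driving luciferase) are dosed with compound for 24 h at 37 °C, 5% CO2; luciferase detection reagent is then added and luminescence measured after 10 min at ambient temperature.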
SMN2 splice up: qHTS Assay for Enhancers of SMN2 Splice Variant Expression; Potency, µM (series often up to 46.1 µM), without a hit: at the top dose activity change, positive = activation, most hits filed as activators; 2.8% of 210,000 active; HEK293 SMN2-luciferase splicing reporter, luminescence, 30-36 h; also: % of control where 0% means no effect; nearly all actives have a fitted effect of over 55% in size
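HEK293 cells carry an SMN2 minigene-luciferase reporter in which exon 7 inclusion puts luciferase in frame. Cells were seeded at 2000 cells/well, attached for 10-12 hours, then exposed to compounds for 30-36 hours at 37C before ONE-Glo luminescence.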
* marks the source's active call; other numbers are inactive results; [ ] = dose if it differs, or a comment. The list is not random: actives were taken first. Their share in the collection is about 7.4%. Calls follow the shape of the dose curve; as a rule, active = well fitted curve in the direction sought with a large enough effect; inconclusive = small, poorly fitted or top-dose-only effect, or another doubt; inactive = no such curve, though single readings can be large; an effect the other way counts as inactive or inconclusive. Potency is read from the fitted curve at half-maximal effect.

What do the screens show for `Cc1ccc(-c2cc(C(=O)N/N=C\c3cnn(C)c3C)c3ccccc3n2)cc1C`?
ELG1 genotoxic: inconclusive; Rab9 prom act: 25%; FLuc modulator: 0.67µM*; NPC1 prom act: 12%; SMN2 splice up: 1%

Results for Cc1cc(C)c2sc(NC(=O)C3=COCCO3)nc2c1 ?
ELG1 genotoxic: inconclusive; Rab9 prom act: 0.45µM*; FLuc modulator: 2.1µM*; NPC1 prom act: 0.56µM*

Results for O=C(COC(=O)c1cccnc1Cl)c1ccc(OC(F)F)cc1 ?
ELG1 genotoxic: 0%; Rab9 prom act: 8%; FLuc modulator: 5.4µM*; NPC1 prom act: -1%; SMN2 splice up: 1%

What do the screens show for `Cc1nnc(NC(=O)c2ccc(S(=O)(=O)C(F)F)cc2)s1`?
ELG1 genotoxic: inconclusive; Rab9 prom act: 2.2µM*; FLuc modulator: 5.4µM*; NPC1 prom act: inconclusive

How did COc1ccc(C2=NOC(Cn3nc(C(=O)O)cc3-c3ccccc3)C2)cc1 (stereo not drawn) do in these assays?
ELG1 genotoxic: -2%; Rab9 prom act: 0%; FLuc modulator: 0%; NPC1 prom act: -1%

Results for C/C(=N\Nc1nc(C)cc(-c2ccccc2)n1)c1ccc(C)o1 ?
ELG1 genotoxic: -7%; Rab9 prom act: -15%; FLuc modulator: inconclusive; NPC1 prom act: -6%; SMN2 splice up: -40%

Results for N#C/C(=C/c1cn(CC(=O)O)c2ccccc12)C(=O)Nc1ccccc1 ?
ELG1 genotoxic: 2%; Rab9 prom act: -8%; FLuc modulator: 15µM*; NPC1 prom act: -3%

How did Cc1nc(N=Nc2ccc(O)cc2)n[nH]1 do in these assays?
ELG1 genotoxic: inconclusive; Rab9 prom act: inconclusive; FLuc modulator: 17µM*; NPC1 prom act: 3.2µM*

How did O=C(c1ccncc1)N1CCN(S(=O)(=O)c2ccccc2Br)CC1 do in these assays?
ELG1 genotoxic: 0%; Rab9 prom act: 7%; FLuc modulator: -1%; NPC1 prom act: -12%

How did Cc1ccc(N/C=C(/C#N)c2ccsc2)cc1C do in these assays?
FLuc modulator: 2.4µM*; SMN2 splice up: 13µM*

How did COc1ccc(-c2cc(=O)c3cc(OC)ccc3[nH]2)cc1 do in these assays?
ELG1 genotoxic: 9.2µM*; Rab9 prom act: 1.4µM*; FLuc modulator: 3.4µM*; NPC1 prom act: 3.5µM*; SMN2 splice up: 2.5µM*

What do the screens show for `COc1ccc(C/C(N)=N/OC(=O)c2cccs2)cc1`?
ELG1 genotoxic: 2%; Rab9 prom act: 1%; FLuc modulator: -13%; NPC1 prom act: 10%

What do the screens show for `COc1ccc(C(=O)CC(=O)c2ccc(OC)cc2)cc1`?
ELG1 genotoxic: 6%; Rab9 prom act: 15%; FLuc modulator: 19µM*; NPC1 prom act: 19%

How did Cc1cc(C)n(C(C)CC(=O)Nc2ccc3c(c2)OCO3)n1 (stereo not drawn) do in these assays?
ELG1 genotoxic: -1%[9.26 µM]; Rab9 prom act: -3%; FLuc modulator: -18%; NPC1 prom act: -6%

Results for COc1cccc(C(=O)/C=C2\Sc3ccccc3N2C)c1 ?
ELG1 genotoxic: 1.5µM*; Rab9 prom act: 0.89µM*; FLuc modulator: 1.1µM*; NPC1 prom act: 0.71µM*; SMN2 splice up: 6.3µM*

What do the screens show for `O=C(CSc1ccc(Cl)cc1Cl)N1CCC(c2nc3ccccc3s2)CC1`?
ELG1 genotoxic: -7%; Rab9 prom act: 2%; FLuc modulator: 1%; NPC1 prom act: -4%

What do the screens show for `CC(C)n1c(SCC(=O)NC2CC2)nnc1-c1ccco1`?
ELG1 genotoxic: 1%; Rab9 prom act: 0%; FLuc modulator: -3%; NPC1 prom act: 3%

How did Cc1ccc(-c2nnc(Nc3ccc4c(c3)OCO4)c3ccccc23)cc1S(=O)(=O)NCCO do in these assays?
ELG1 genotoxic: -1%; Rab9 prom act: 16%; FLuc modulator: 15µM*; NPC1 prom act: 0%; SMN2 splice up: -16%[1.84 µM]

Results for CCN(CC)c1ccc(C(=O)Nn2cnc3ccccc3c2=O)cc1 ?
ELG1 genotoxic: 7%; Rab9 prom act: 16%; FLuc modulator: inconclusive; NPC1 prom act: 3%

How did CN(C)CCC[C@@H]1c2ccccc2Oc2ccc(C(F)(F)F)cc21 do in these assays?
SMN2 splice up: -5%[9.22 µM]
